From PubChem BioAssay
Sampled rows, rich in hits. Any-hit rate of the full collection: about 6.1%.
DRD3 antagonist – qHTS of D3 Dopamine Receptor Antagonist: qHTS. 2.5% of 360,000 active. D3R cells, DiscoveRx beta-arrestin luminescence, antagonist mode; hits give low values. max response, negative = inhibition, %. AID 652054, 2013; in the data active = max response below about -50%; inconclusive = no clear call, values can overlap the other calls; note: % is set by controls: 0 for no effect and ±100 for the full control effect
Target sequence (P35462 whole entry, looked up): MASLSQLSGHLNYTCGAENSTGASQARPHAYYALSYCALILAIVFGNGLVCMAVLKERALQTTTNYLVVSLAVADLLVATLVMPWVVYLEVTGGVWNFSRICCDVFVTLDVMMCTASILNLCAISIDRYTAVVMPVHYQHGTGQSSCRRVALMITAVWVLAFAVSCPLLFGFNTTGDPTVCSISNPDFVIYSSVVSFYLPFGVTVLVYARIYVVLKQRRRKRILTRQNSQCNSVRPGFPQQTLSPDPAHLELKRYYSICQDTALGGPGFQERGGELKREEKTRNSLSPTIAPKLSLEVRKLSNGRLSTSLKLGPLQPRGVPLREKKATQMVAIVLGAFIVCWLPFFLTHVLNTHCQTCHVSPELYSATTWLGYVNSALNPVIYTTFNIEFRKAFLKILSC
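Cells expressing the human receptor were seeded at 1500 cells/well, incubated overnight at 37 degrees C in 5% CO2, then exposed to library compounds with dopamine controls for 90 minutes at 37 degrees C before luminescent detection.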
D3 ag – qHTS of D3 Dopamine Receptor Agonist: qHTS | D(3) dopamine receptor (Homo sapiens), P35462 | D3R DiscoveRx beta-arrestin cells, luminescence, 90 min | max activation, % | 0.58% of 410,000 active; in the data active = max activation above about 30%; note: 0% is about no effect
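Agonist mode: compounds and dopamine controls were applied to plated cells for 90 min at 37 degrees C after an overnight attachment at 1500 cells/well. Luminescent read-out followed 30 - 60 minutes at room temperature with DiscoveRx detection reagent.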
D1 antagonist – Antagonist of Human D 1 Dopamine Receptor: qHTS; AID 504652, 2011; HEK293 TREx D1 cells, calcium flux, dopamine EC80; hits give low values; 3.2% of 360,000 active; activity change, negative = inhibition, % at 10 µM; in the data active = activity change below about -30%; note: % is set by controls: 0 for no effect and ±100 for the full control effect
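Tetracycline-induced HEK293 Trex D1 cells, force-coupled to calcium, dye-loaded; compounds added and read 180 s, then EC80 dopamine added and calcium flux tracked kinetically another 180 s.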
ERG Ets-DNA blk – qHTS for Small Molecule Inhibitors of the ERG Ets/DNA interaction; Transcriptional regulator ERG (Homo sapiens), P11308; fluorescence polarization, His-ERG Ets domain / labelled DNA; Potency, µM (top dose mostly 76.9 µM), without a hit: at the highest dose FP activity, negative = inhibition, actives largely listed as inhibitors; 0.028% of 370,000 active; active = well fitted inhibition curve with a large enough effect in the polarisation, with a control signal flat; inconclusive = small, poorly fitted or top-dose-only effect, or effect the other way, or a change in a side signal; inactive = no such curve, though single readings can be large or run the other way; the % refers to the polarisation;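 note: polarization taken with two DNA probes labelled with fluorescein and Texas red; potency is the fitted concentration of half-maximal effect; % of control where 0% means no effect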
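His-tagged ERG Ets domain (1 uM in the protein solution; 300mM KCl, 50mM Tris-HCl, 1mM EDTA, 1mM DTT, pH 7.5) received compound, then a probe mix of 5 nM fluorescein-DNA and 100nM Texas-615-DNA. Fluorescence polarization was read for both dyes.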
D1 PAM – Potentiators of Human D1 Dopamine Receptor: qHTS; D(1A) dopamine receptor (Homo sapiens), P21728; HEK293 TREx D1 cells, calcium flux, dopamine EC20 potentiation; potentiation, % at 10 µM; 0.036% of 360,000 active; in the data active = potentiation above about 30%; note: 0% is about no effect
D1 agonist – Allosteric Agonists of the Human D1 Dopamine Receptor: qHTS | HEK293 T-REx D1 cells, calcium flux, agonist mode | activation, % at 2 µM | 1% of 360,000 active; in the data active = activation above about 30%; note: 0% is about no effect
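Tetracycline-induced HEK293 TREx D1 cells, force-coupled to calcium signalling, were dye-loaded with a no-wash calcium kit. Compound was pin-added after a 10 s baseline. Fluorescence was read kinetically at 1 cycle/s for 180 s, with calcium rises flagged as agonism.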
Active calls of the source: *; ? = inconclusive; / = not tested or not shown.

SMILES	DRD3 antagonist	D3 ag	D1 antagonist	ERG Ets-DNA blk	D1 PAM	D1 agonist
CN1CCc2c(sc3nc(SCC(=O)NCc4ccco4)n(-c4ccccc4)c(=O)c23)C1	1	0	-33*	-5%	-8	3
COc1ccccc1CNC(=O)c1cc2c(s1)-c1ccccc1OC2	/	2	-20	2%	-6	4
Cc1cccc(CCNC(=O)c2ccc3c(c2)nc2n3CCOC2)c1	/	0	-2	2%	2	3
Cc1ccc(C(=O)n2nc(C)c(S(=O)(=O)N3CCOCC3)c2C)cc1C	/	2	6	2%	0	1
COC(CNC(=O)c1ccc(N2CCc3ccccc32)c([N+](=O)[O-])c1)OC	-8	-3	-31*	/	-5	10
CC(C)(C)C1(O)CC(C(F)(F)F)=NN1C(=O)Cc1ccc([N+](=O)[O-])cc1 (stereo unspecified)	-3	8	-34*	3%	-6	6
CCOc1ccc(NC(=O)CN(C)C(=O)c2ccccc2OCc2cccc(C)c2)cc1OCC	32	-6	7	25%	6	3
Cc1ccc(Cc2c(-c3ccc(Br)cc3)nc3ccc(Br)cn23)cc1	19	4	/	/	/	/
O=C(NCCCn1ccnc1)/C(=C/c1ccc(Cl)cc1)NC(=O)c1ccccc1	3	-10	6	4%	/	2
CCc1c(C)sc(NC(=O)c2cc(C)on2)c1C#N	-20	5	28	1%	-3	5
COc1cccc(NC(=O)COC(=O)CCn2c(C)csc2=O)c1	9	8	-2	-1%	6	1
CCCOc1ccc(C(=O)NCC(c2ccco2)N(C)C)cc1 (stereo unspecified)	10	-4	1	-2%	-5	2
CCOC(=O)C1=C(COC(=O)COc2cccc(C)c2C)NC(=O)NC1C (stereo unspecified)	-6	-3	-21	-10%	-3	2
CCCCOc1ccc(C(=O)CCN2CCOCC2)cc1	?	-10	-34*	9%	-8	10
O=C(C/C=N\OCc1ccc([N+](=O)[O-])cc1)Nc1ccc(Br)cc1	-12	-1	-15	0%	0	4
CCN(CC)S(=O)(=O)c1ccc(Oc2ccc(S(=O)(=O)N(CC)CC)cc2)cc1	26	2	-26	6%	-5	31*
C=C1C(=O)OC2C1CCC(C)=C1C(=O)C3OC3(C)C12 (stereo unspecified)	-129*	-58	/	5%	/	/
CCc1nc(NC(C)(C)C)c2cnn(-c3ccccc3)c2n1	-6	3	32	19%	6	32*
CCOC(=O)N1CCC(NC(=O)c2ccc3c(c2)N(Cc2ccc(Cl)cc2)C(=O)c2ccccc2S3=O)CC1 (stereo unspecified)	/	-6	3	2%	2	9
COc1cc(CN2CCC(Cc3ccccc3)CC2)cc(OC)c1OC	?	-19	-9	2%	0	6
O=C1CCC[C@@H]2C[C@@]3(C[C@@H]4CCN1[C@H]24)Nc1cc(Cl)ccc1NC3=NC1CCCCC1	-78*	-40	/	8%	/	/
OC(COc1ccccc1)CN1CCC(Cc2ccccc2)CC1 (stereo unspecified)	-75*	-35	17	-3%	-9	16
CCOC(=O)N1CCC(NCCNC(=O)c2cccs2)CC1	-77*	-8	2	-14%	-6	-1
Cc1ccc(CN2CCN(Cc3ccc(C)s3)CC2CCO)cc1 (stereo unspecified)	-96*	-19	9	1%	9	2
O=C(NCC(c1ccco1)N1CCN(c2ccccc2F)CC1)c1ccco1 (stereo unspecified)	2	39*	-21	-2%	-2	2
SMILES	DRD3 antagonist	D3 ag	D1 antagonist	ERG Ets-DNA blk	D1 PAM	D1 agonist
C=Cc1ccc(CN2C(=O)N(c3cccc(Cl)c3)S(=O)(=O)c3ccccc32)cc1	/	10	-92*	?	-4	3
Cc1cccc(Nc2nc(-c3c(C)nc4ccccn34)cs2)c1	11	15	-46*	/	-2	8
COc1ccc(CNC(=O)COC(=O)c2n[nH]c3ccccc23)cc1	0	-2	-6	-7%	5	2
Cc1ccc(CSc2nnc(C)c(=O)n2N)cc1	5	1	-48*	-8%	3	1
CCCCN(C(=O)COC(=O)c1ccccc1)c1c(N)n(CCC)c(=O)[nH]c1=O	3	9	/	-6%	/	/
c1ccc(-n2cnc3cc(NCc4ccccn4)ccc32)cc1	8	-7	0	/	-4	0
O=C(COC(=O)c1ccc(Cl)c(S(=O)(=O)N2CCCC2)c1)NCc1ccccc1	12	0	/	4%	/	/
COc1cc2c(cc1NC(=O)C(C)N1CCN(S(=O)(=O)c3ccc(C)c(C)c3)CC1)oc1ccccc12 (stereo unspecified)	-21	31*	5	2%	2	0
N#Cc1c(-c2ccccc2)nc(-c2ccccc2)[nH]c1=O	-58*	2	6	-4%	-3	3
CCCS(=O)(=O)c1ncc(Cl)c(C(=O)N(Cc2ccccc2)Cc2ccco2)n1	/	-26	-43*	9%	-3	1
Cc1nc2nncn2c(NCc2ccc(Cl)cc2)c1C	/	4	-34*	1%	-2	3
COc1cccc(NC(=O)CN(C)C(=O)c2cc3ccccc3cc2OC)c1	-13	-5	7	-4%	-3	0
Cn1ccc2c(-c3ccc(CO)cc3)cc3c(c21)C1CCC3C1 (stereo unspecified)	-65*	-14	/	/	/	/
O=C(OC1CCOC1=O)c1cccc(S(=O)(=O)Nc2cccc(Cl)c2)c1 (stereo unspecified)	6	0	-32*	2%	-4	11
CCCCCC(=O)N1C[C@@H](n2cc(C3CC3)nn2)[C@H](O)C[C@@H]1c1ccccc1	17	5	/	/	/	/
OC(CNCCc1ccc(Cl)cc1)COc1ccc2ccccc2c1 (stereo unspecified)	14	-9	7	-5%	-1	33*
CCCCCCCCCCCC(=O)NC(C(=O)O)C(O)c1ccccc1 (stereo unspecified)	-3	6	-3	6%	17	374*
Cc1cc(Br)ccc1OCCCCNCCO	-60*	-2	3	-2%	-4	6
